CASP6 VEID inh = human caspase-6 inhibitors, primary screen, biochemical, VEID-R110 fluorescence, single point, set 2. P55212. purified caspase-6, Z-VEID-R110 cleavage fluorescence. inhibition, % at 12.5 µM. 350,000 tested, 0.53% active;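 active = mean inhibition across replicates at least about 35%, with every replicate also reaching that limit, limit read from the data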;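 note: 0% = median of neutral control wells and 100% = no fluorescence left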
Target sequence (P55212 24-179 limits assumed): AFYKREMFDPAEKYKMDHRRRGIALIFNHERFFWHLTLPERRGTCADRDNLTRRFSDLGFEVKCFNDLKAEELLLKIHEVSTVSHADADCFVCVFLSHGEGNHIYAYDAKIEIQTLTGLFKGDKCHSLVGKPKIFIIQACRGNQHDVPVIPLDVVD
Target sequence (P55212 194-293 limits assumed): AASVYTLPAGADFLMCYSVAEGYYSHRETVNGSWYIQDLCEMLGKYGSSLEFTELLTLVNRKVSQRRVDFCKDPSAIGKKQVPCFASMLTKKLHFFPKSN
CDK5 p35 inh = inhibitors of human CDK5/p35 kinase, primary screen, biochemical, single concentration; Recombinant CDK5/p35, ADP-Glo luminescence, 60 min; Cyclin-dependent kinase 5 (Homo sapiens) + Cyclin-dependent kinase 5 activator 1 (Homo …; 330,000 tested, 0.01% active; AID 488839, 2010; inhibition, % at 10 µM;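 active = highest replicate inhibition of at least 50% and at least 75% of replicates reaching 50%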;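 note: plate controls were DMSO neutral control for no effect and GW8510 at 10 µM for full effect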
Mot1-301 SUMO = yeast Mot1-301 growth rescue at high temperature, primary screen, SUMOylation pathway inhibitor project, S. cerevisiae, ATP luminescence, 38.5C | 320,000 tested, 1% active | growth rescue, % at 18.8 µM | AID 2716, 2010 | S. cerevisiae Mot1-301 growth rescue; percent above DMSO median, 100 means doubled;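 active = every valid replicate shows activation above 250% relative to neutral control wells; inactive = the rest, any valid replicate at or below 250%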;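 note: OY570 slx delta 5 strain wells were the positive control but not used for scaling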
NSD2 HMT inh = NSD2 histone methyltransferase inhibitors, primary screen, biochemical, AlphaScreen, single concentration, set 2; 310,000 tested, 0.54% active; NSD2 peptide methylation, 120 min; AID 743445, 2014; inhibition, % at 12.5 µM; in the data active = inhibition above about 50%
ALR inh = inhibitors of human ALR sulfhydryl oxidase, primary screen, biochemical, H2O2 detection, HRP-luminol luminescence, single point | purified ALR, DTT oxidation | inhibition, % (concentration not given with the values) | 290,000 tested, 3.8% active | AID 485317, 2010;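 active = mean replicate inhibition above about 79%, with every replicate also reaching it, limit read from the data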
Target sequence (P55789 whole entry, looked up): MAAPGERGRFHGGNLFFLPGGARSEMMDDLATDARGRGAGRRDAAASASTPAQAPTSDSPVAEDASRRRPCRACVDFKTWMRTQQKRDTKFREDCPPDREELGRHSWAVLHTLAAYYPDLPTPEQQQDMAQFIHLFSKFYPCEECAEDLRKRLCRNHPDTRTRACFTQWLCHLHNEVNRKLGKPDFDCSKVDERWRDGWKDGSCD
N-glyco inh = increase of ERlucT glycosylation luciferase signal, primary screen, N-linked glycosylation inhibitor project, D54 ERlucT cells, luminescence, set 2; D54 ERlucT glycosylation luciferase reporter, 24 h; percent of 100 nM tunicamycin response; reporter increase, % at 12.5 µM; 360,000 tested, 0.23% active; AID 588692, 2011;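 active = mean luciferase reporter signal, scaled so untreated is 0 and the glycosylation-blocking control 100, at or above a set limit in every replicate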;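 note: luciferase carries N-glycosylation sites so blocking glycosylation raises the light; 0% = median of neutral control wells and 100% = median of 100 nM tunicamycin wells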
Alpha artifact = AlphaScreen signal interference with preloaded methylated product, dose response, artefact control for NSD2 inhibitor project, biochemical, cherry-picked samples; shares compounds with NSD2 HMT inh; AlphaScreen artifact counterscreen, preloaded methylated H4 peptide; AC35, µM (doses to about 10 µM), for the others: at the highest dose activity change, negative = signal loss; 1,500 tested, 9.4% active; AID 1053174, 2014; call rule not given here
Numbers without * were called inactive; nt = not tested or not shown. Compounds with a hit are over-represented: about 3.9% of the library has one in this group of screens.

SMILES	CASP6 VEID inh	CDK5 p35 inh	Mot1-301 SUMO	NSD2 HMT inh	ALR inh	N-glyco inh	Alpha artifact
CS(=O)(=O)Nc1ccccc1C(=O)Nc1ccccc1C(=O)N1CCCC1	0	-1	-11	1	2	1	nt
CCCn1nc([N+](=O)[O-])c(C(C#N)c2nc3ccccc3o2)c(Cl)c1=O (configuration not stated)	nt	3	-26	33	nt	-3	nt
N#C/C(C(N)=O)=c1/ccc2c(c1)N1C3=C(CCCC3)CC3CCCCC31N=2 (configuration not stated)	nt	nt	-54	50*	65	nt	5.5µM*
C[C@@H]1CN([C@H](C)CO)S(=O)(=O)c2ccc(C3=CCCC3)cc2O[C@H]1CN(C)Cc1cccnc1	-2	nt	nt	nt	nt	nt	nt
CCOc1ccc(-n2cnc3sc4c(c3c2=O)CCCC4)cc1	-1	nt	2	58*	-5	0	0%
CC(C)NC(=O)N(C)C[C@@H]1Oc2ccc(NC(=O)Nc3cccc4ccccc34)cc2C(=O)N([C@@H](C)CO)C[C@@H]1C	1	nt	nt	nt	nt	nt	nt
CCOc1ccc(NC2=C(OC)C(=O)c3ccccc3C2=O)cc1	nt	nt	-2	53*	-2	-5	3.7µM*
C[C@H]1CN([C@@H](C)CO)C(=O)Cc2cc(NC(=O)CCC(F)(F)F)ccc2O[C@@H]1CN(C)Cc1ccccc1	-1	nt	nt	nt	nt	nt	nt
Nc1ncnc(NCc2ccccc2)c1[N+](=O)[O-]	0	0	-4	53*	-24	-9	-1%
C/C=C/c1cnc2c(c1)C(=O)N([C@@H](C)CO)C[C@@H](C)[C@@H](CN(C)Cc1ccncc1)O2	0	nt	nt	nt	nt	nt	nt
Cc1ccc(S(=O)(=O)Nc2ccc3c(c2)C(=O)N([C@@H](C)CO)C[C@@H](C)[C@H](CN(C)S(=O)(=O)c2ccc(C)cc2)O3)cc1	-1	nt	nt	nt	nt	nt	nt
CN(C)c1cccc2c(S(=O)(=O)Nc3ccccn3)cccc12	nt	-2	-10	58*	-18	1	-3%
CCN(CC)c1ccc(/C=C(/C#N)C(=O)NCc2ccccc2)o1	8	0	375	-2	43	1	nt
CN1c2ccccc2N(C)C1(C)c1ccccc1	26	0	37	54*	-16	1	-17%
O=C(c1ccccc1)c1cc2ccccc2oc1=O	nt	-1	-7	113*	2	1	0%
CCCCNC(=O)c1onc(CSc2ccccc2)c1C(=O)O	1	-1	11	nt	19	2	nt
COC(=O)C[C@H]1CC[C@@H]2[C@@H](COc3ccc(NC(=O)c4ccc(F)cc4)cc3C(=O)N2C)O1	3	nt	nt	nt	nt	nt	nt
Cc1c(C(=O)O)nnn1-c1ccccc1	nt	-2	11	-1	5	0	nt
Cc1ccc(S(=O)(=O)/N=C2/NC(=O)/C(=C\c3cc(Br)cc(Br)c3O)S2)cc1	nt	-15	20	109*	99*	3	-4%
CC(=O)c1ccc(S(=O)(=O)Nc2ccc(N3CCOCC3)cc2)cc1	3	1	-8	-7	34	2	nt
CCOc1cccc(=O)c2c(C)n(-c3ccc(C(=O)O)cc3)c(C)c12	33	-1	4	93*	96*	2	-5%
COc1ccc2c3c([nH]c2c1)[C@@H](CO)N(C(=O)C1CCC1)CC31CN(Cc2cccc(F)c2)C1	4	nt	nt	nt	nt	nt	nt
O=C(CCCN1C(=O)/C(=C/c2cccs2)SC1=S)Nc1ccc(O)c(C(=O)O)c1	nt	nt	nt	53*	nt	nt	-14%
O=C(C1CC1)N1CCc2[nH]c3ccccc3c2C1	nt	-1	2	100*	nt	6	-3%
COC(=O)C1CCN(C2=C(NS(=O)(=O)c3ccc(Cl)cc3)C(=O)c3ccccc3C2=O)CC1	9	2	-27	62*	2	6	7.8µM*
O=C1Nc2ccccc2C1=Nc1ccc(F)cc1	nt	0	9	-3	nt	2	nt
CC(C)(C)NC(=O)CN(Cc1cccs1)C(=O)CCN1CCc2ccccc21	-2	0	-3	5	72	0	nt
C[C@H]1CN([C@@H](C)CO)C(=O)Cc2cc(NC(=O)Nc3ccc(C(F)(F)F)cc3)ccc2O[C@H]1CN(C)Cc1ccccc1	1	nt	nt	nt	nt	nt	nt
O=C(Nc1cccc(-c2cccc(Cl)c2)c1)C1CCN(CC2CCOC2)CC1 (configuration not stated)	-9	0	194	0	-7	-1	nt
O=C(c1ccccc1F)N1C[C@@H]2[C@H](c3ccccc31)[C@@H](CO)N2C(=O)c1cccnc1	27	nt	nt	nt	nt	nt	nt

Screens from PubChem BioAssay.
